Compound activity deposited in PubChem BioAssay by National Center for Advancing Translational Sciences (NCATS).
Compounds with a hit are over-represented: about 12% of the library has one in this group of screens.
G9a block = inhibitors of human histone lysine methyltransferase G9a. Q96KQ7. Potency, µM (titrated, usually from 102 µM), most hits filed as inhibitors. 350,000 tested, 8.8% active. G9a H3K9 monomethylation, AlphaScreen, 2 h. AID 504332; also: nearly all actives have a fitted effect of over 75% in size
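Step 1: enzyme (final 20 nM) with compound, 15 min RT. Step 2: substrate peptide 500 nM and SAM 20 uM, 2 h RT. Step 3: anti-H3K9me1 antibody and AlphaScreen beads, 10 min, then plate read.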
TDP1 block = TDP1 (human) enzyme inhibition; recombinant TDP1, AlphaScreen DNA substrate cleavage; Potency, µM (titrated, usually from 130 µM), actives largely listed as inhibitors; 350,000 tested, 0.28% active; AID 485290; also: nearly all actives have a fitted effect of over 40% in size
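Here, a 5' biotin and 3' phosphotyrosine-FITC DNA oligonucleotide reports Tdp1 activity: intact substrate bridges AlphaScreen beads, while cleavage leaves a 3' phosphate and drops signal. All incubations at room temperature.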
Sfp inh = inhibitors of Bacillus subtilis Sfp phosphopantetheinyl transferase; Q9F4F7; 310,000 tested, 3.5% active; Potency, µM, usual class: inhibitors; AID 1490; Biochemical Sfp PPTase activity, qHTS;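 also: the enzyme is Sfp with the accession as filed and its product quenches rhodamine fluorescence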
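Buffer: 50 mM Hepes-Na pH 7.6, 10 mM MgCl2, 0.01% Nonidet P-40, 0.01% BSA. Enzyme 15 nM, pre-exposed to compound 15 min; substrates then added and fluorescence change tracked over 30 min.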
JMJD2A Tudor inh = JMJD2A Tudor domain (human) inhibition | O75164 | AlphaScreen JMJD2A-Tudor / H3K4me3 peptide binding | Potency, µM (highest dose often 114 µM), hits mostly inhibitors | 390,000 tested, 4.4% active; also: nearly all actives have a fitted effect of over 50% in size
HP1b binding inh = HP1-beta chromodomain-methylated histone interaction inhibition; P83916; AID 540317; Potency, µM (doses to about 114 µM), usual class: inhibitors; 390,000 tested, 0.56% active; AlphaScreen HP1-beta / biotin-H3K9me3 peptide binding; also: nearly all actives have a fitted effect of over 70% in size
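AlphaScreen: HP1-beta (50 nM) preformed 30 min with biotin-H3(1-18)K9me3 peptide (50 nM) in PBS pH 7.4, 0.01% Tween-20. Compound added for 30 min at RT, then streptavidin donor/nickel chelate acceptor beads (10 ug/mL) for 30 min.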
BAZ2B inh = blocks human BAZ2B. AlphaScreen BAZ2B-H3K14Ac peptide displacement. 360,000 tested, 4.4% active. Potency, µM (highest dose often 114 µM), hits mostly inhibitors. Q9UIF8; also: nearly all actives have a fitted effect of over 60% in size
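AlphaScreen luminescence quantifies BAZ2B engagement of H3K14Ac peptide; the protein and biotinylated peptide are both at 50 nM final, buffer PBS pH 7.4 with 0.01% Tween-20, all steps at room temperature.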
Hits are given with their value; [ ] = dose if it differs, or a comment. Calls follow the shape of the dose curve; as a rule, active = well fitted curve in the direction sought with a large enough effect; inconclusive = small, poorly fitted or top-dose-only effect, or another doubt; inactive = no such curve, though single readings can be large; an effect the other way counts as inactive or inconclusive.

Results for O=C(NCc1ccc(Cl)cc1)c1cnc(N2CCOCC2)c2ccccc12 ?
G9a block: inactive; TDP1 block: inactive; JMJD2A Tudor inh: inactive; HP1b binding inh: inactive; BAZ2B inh: inactive

What do the screens show for `CC(C)(CNC(=O)c1ccc(S(=O)(=O)Nc2ccc(Cl)cc2)cc1)N1CCOCC1`?
G9a block: inactive[2.33 µM]; TDP1 block: inactive; JMJD2A Tudor inh: inactive; HP1b binding inh: inactive; BAZ2B inh: inactive

What do the screens show for `CC(=O)Nc1nc(COc2ccccc2)cs1`?
G9a block: inactive; TDP1 block: inactive; Sfp inh: inactive; JMJD2A Tudor inh: inactive; HP1b binding inh: inactive; BAZ2B inh: inactive

What do the screens show for `Cc1cccc(-c2oc(C)c(C)[n+]2[O-])c1`?
G9a block: inconclusive; TDP1 block: inactive; Sfp inh: inactive; JMJD2A Tudor inh: 45µM; HP1b binding inh: inactive; BAZ2B inh: inactive

Results for CC(=O)Nc1sc2c(c1CN1CCN(c3ccc(F)cc3)CC1)CCCC2 ?
G9a block: 45µM; TDP1 block: inactive; Sfp inh: inactive; JMJD2A Tudor inh: inconclusive; HP1b binding inh: inactive; BAZ2B inh: 50µM

How did COc1cc(SC)ccc1C(=O)N1CCN(c2ccccc2)CC1 do in these assays?
G9a block: inactive; TDP1 block: inactive; Sfp inh: inactive; JMJD2A Tudor inh: inactive; HP1b binding inh: inactive; BAZ2B inh: inactive

What do the screens show for `COc1ccc(C)c2sc(NC(=O)CCS(=O)(=O)c3ccccc3)nc12`?
G9a block: inconclusive; TDP1 block: inactive; Sfp inh: inactive; JMJD2A Tudor inh: inactive; HP1b binding inh: inactive; BAZ2B inh: inactive

What do the screens show for `N#Cc1ccsc1NC(=O)COC(=O)CCS(=O)(=O)c1ccccc1`?
TDP1 block: inactive; JMJD2A Tudor inh: inactive; HP1b binding inh: inactive

How did FC(F)(F)c1cc(-c2ccc(Cl)cc2)nc(NCc2cccnc2)n1 do in these assays?
G9a block: inactive[12.7 µM]; TDP1 block: inactive; Sfp inh: 79.4µM; JMJD2A Tudor inh: inactive; HP1b binding inh: inactive; BAZ2B inh: inactive

What do the screens show for `CCCCc1ccc(N2C(=O)[C@@H]3C(CC(N)=O)NC4(C(=O)Nc5ccc(F)cc54)[C@@H]3C2=O)cc1` (stereo partly drawn)?
G9a block: 40µM; TDP1 block: inactive; Sfp inh: inactive; JMJD2A Tudor inh: inactive; HP1b binding inh: inactive; BAZ2B inh: inactive

What do the screens show for `O=C1CC(N2CCN(S(=O)(=O)c3ccccc3F)CC2)C(=O)N1c1ccc(F)cc1F` (stereo not drawn)?
TDP1 block: inactive; JMJD2A Tudor inh: inactive; HP1b binding inh: inactive

What do the screens show for `COc1ccc(C(C)=O)cc1COC(=O)CCNS(=O)(=O)c1ccc(C(C)=O)cc1`?
G9a block: inactive; TDP1 block: inactive; Sfp inh: inactive; JMJD2A Tudor inh: inactive; HP1b binding inh: inactive; BAZ2B inh: inactive

What do the screens show for `COc1ccc(N2CCN(C(=O)CCC(=O)N3CC(C)Oc4ccc(C)cc43)CC2)cc1` (stereo not drawn)?
G9a block: 45µM; Sfp inh: inactive; JMJD2A Tudor inh: inconclusive; HP1b binding inh: inactive; BAZ2B inh: 40µM

How did COc1ccc(Cl)cc1NC(=O)NN1CCN(C)CC1 do in these assays?
G9a block: 50µM; TDP1 block: 14µM; Sfp inh: inactive; JMJD2A Tudor inh: inactive; HP1b binding inh: inactive; BAZ2B inh: 50µM

Results for COc1ccc(/C=C2/Sc3ccc(C(=O)NCCCN4CCOCC4)cc3NC2=O)cc1OC ?
G9a block: inconclusive; TDP1 block: inactive; Sfp inh: inactive; JMJD2A Tudor inh: inconclusive; HP1b binding inh: inactive; BAZ2B inh: inconclusive

What do the screens show for `CCN(CC)c1ccc(NC(=O)CSc2n[nH]c(-c3ccco3)n2)cc1`?
G9a block: 4.5µM; TDP1 block: inactive; JMJD2A Tudor inh: inconclusive; HP1b binding inh: inactive; BAZ2B inh: 40µM

How did COCCNC(=O)/C(C#N)=C/c1ccc(O)cc1 do in these assays?
TDP1 block: inactive; Sfp inh: inactive; JMJD2A Tudor inh: inactive; HP1b binding inh: inactive; BAZ2B inh: inactive

What do the screens show for `Cc1c(/C=N/NC(N)=O)c2ccccn2c1C(=O)c1ccncc1`?
G9a block: 44.7µM; TDP1 block: inactive; Sfp inh: inactive; JMJD2A Tudor inh: inconclusive; HP1b binding inh: inactive; BAZ2B inh: inactive

How did O=C1/C(=C\c2ccco2)SC(=S)N1c1ccccc1 do in these assays?
G9a block: 50µM; TDP1 block: inactive; Sfp inh: inconclusive; JMJD2A Tudor inh: inactive; HP1b binding inh: inconclusive; BAZ2B inh: inconclusive

What do the screens show for `C=CCNc1nc(C(=O)OCC(=O)c2ccc(C)c([N+](=O)[O-])c2)cs1`?
G9a block: inactive; TDP1 block: inactive; Sfp inh: inactive; JMJD2A Tudor inh: inactive; HP1b binding inh: inactive; BAZ2B inh: 50µM

Results for Cc1cccc(N2CCN(c3ccc(NC(=O)c4ccccc4)cc3C(=O)O)CC2C)c1 (stereo not drawn) ?
G9a block: inconclusive; TDP1 block: inactive; JMJD2A Tudor inh: 89µM; HP1b binding inh: inactive; BAZ2B inh: 79µM

What do the screens show for `Cc1cc(S(=O)(=O)Nc2nc(CN3CCOCC3)nc3sc4c(c23)CCC4)cc(C)c1C`?
G9a block: 45µM; TDP1 block: inactive; JMJD2A Tudor inh: inactive; HP1b binding inh: inactive; BAZ2B inh: inconclusive

Results for Cc1cc2c(s1)c1cnn(Cc3cccc(C(F)(F)F)c3F)c(=O)c1n2C ?
JMJD2A Tudor inh: inactive

Results for COc1ccc(-c2n[nH]c(=S)o2)c(OC)c1 ?
G9a block: inconclusive; TDP1 block: inactive; Sfp inh: inconclusive; JMJD2A Tudor inh: 79.4µM; HP1b binding inh: inactive; BAZ2B inh: inactive

Results for Cc1nnc(SCC(=O)Nc2ccc3[nH]c(=O)[nH]c3c2)s1 ?
G9a block: inconclusive; TDP1 block: inactive; JMJD2A Tudor inh: inactive; HP1b binding inh: inactive; BAZ2B inh: inactive

How did CC(C)C1Nc2ccc(C(=O)O)cc2C2C=CCC21 (stereo not drawn) do in these assays?
G9a block: 10µM; TDP1 block: inactive; Sfp inh: 28.2µM; JMJD2A Tudor inh: 31.6µM; HP1b binding inh: inconclusive; BAZ2B inh: 79.4µM

What do the screens show for `CSc1nncc(/C(C)=N\Nc2cccc(C)c2)n1`?
G9a block: inconclusive; TDP1 block: inactive; Sfp inh: inactive; JMJD2A Tudor inh: inactive; HP1b binding inh: inactive; BAZ2B inh: inactive

Results for O=C(Nn1cnnc1)c1cc(-c2ccccn2)nc2ccccc12 ?
G9a block: inactive[12.7 µM]; TDP1 block: inactive; Sfp inh: inactive; JMJD2A Tudor inh: inactive; HP1b binding inh: inactive; BAZ2B inh: inactive

Results for C1=C(CCNc2nnnn2-c2ccccc2)CCCC1 ?
G9a block: inactive; TDP1 block: inactive; Sfp inh: inactive; JMJD2A Tudor inh: 50µM; HP1b binding inh: inactive; BAZ2B inh: inactive

How did COc1ccc(CN2CCC(C)CC2)cc1OCc1ccccc1 do in these assays?
G9a block: inactive; Sfp inh: inactive; JMJD2A Tudor inh: inactive; HP1b binding inh: inactive; BAZ2B inh: inactive
